Assay outcomes: PubChem BioAssay, National Center for Advancing Translational Sciences (NCATS)
SW480 rerep = A quantitative high throughput screen for small molecules that induce DNA re-replication in SW480 colon adenocarcinoma cells; SW480 DNA re-replication, Hoechst DNA content imaging, 48 h; Potency, µM (top dose mostly 46.1 µM), without a hit: at the top dose re-replication activation, usual class: activators; actives 1.8% (n = 340,000); AID 624297, 2012; note: % of control where 0% means no effect; nearly all actives have a fitted effect of over 55% in size
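Image-based read-out: total Hoechst fluorescence of nuclei (405 nm excitation, 500-530 nm emission), with hits raising the fraction of high-intensity nuclei. SW480 colon cells incubated 48 hr with compounds at 37 C.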
12-LOX inh = Primary qHTS assay for inhibitors of human arachidonate 12S-lipoxygenase (ALOX12): Round 2; Polyunsaturated fatty acid lipoxygenase ALOX12 (Homo sapiens), P18054; purified 12hLO, xylenol orange hydroperoxide absorbance; Potency, µM (doses to about 108 µM), for the others: at the highest dose activity change, negative = inhibition, hits mostly inhibitors; actives 1.1% (n = 580,000); AID 1671190, 2021; note: % is set by controls: 0 for no effect and ±100 for the full control effect
Target sequence (P18054 whole entry, looked up): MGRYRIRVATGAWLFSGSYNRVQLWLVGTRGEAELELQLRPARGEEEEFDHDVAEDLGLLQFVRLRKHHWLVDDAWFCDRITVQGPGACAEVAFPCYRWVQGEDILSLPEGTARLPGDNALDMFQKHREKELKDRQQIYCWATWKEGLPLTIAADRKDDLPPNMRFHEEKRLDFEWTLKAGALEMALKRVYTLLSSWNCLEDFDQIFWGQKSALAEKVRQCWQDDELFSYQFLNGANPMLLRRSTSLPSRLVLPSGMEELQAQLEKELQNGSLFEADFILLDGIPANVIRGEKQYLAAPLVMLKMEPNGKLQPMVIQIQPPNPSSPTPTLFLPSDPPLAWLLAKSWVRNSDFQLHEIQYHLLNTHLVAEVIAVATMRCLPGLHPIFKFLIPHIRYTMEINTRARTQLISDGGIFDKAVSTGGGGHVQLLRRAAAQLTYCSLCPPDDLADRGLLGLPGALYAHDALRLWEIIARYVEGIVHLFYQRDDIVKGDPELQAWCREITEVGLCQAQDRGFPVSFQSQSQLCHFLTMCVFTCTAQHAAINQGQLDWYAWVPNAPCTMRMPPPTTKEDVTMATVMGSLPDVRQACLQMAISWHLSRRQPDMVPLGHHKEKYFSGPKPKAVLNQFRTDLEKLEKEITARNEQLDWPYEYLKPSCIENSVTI
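Purified human 12hLO (150 nM final) in 25 mM Hepes, 0.01% Triton X-100, pH 7.0 was preincubated 15 min at room temperature with compound. Then 40 uM arachidonic acid was added, 30 min. Hydroperoxide was read by Fe-XO absorbance ratio 573/405 nm.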
KB-3-1 tox = qHTS assay for MDR1-selective chemotherapeutics: Primary screen using the parental adenocarcinoma cell KB-3-1; KB-3-1 viability, CellTiter-Glo ATP luminescence, 72 h; Potency, µM (titrated, usually from 46.1 µM), usual class: cytotoxic; actives 1.4% (n = 400,000); note: % is set by controls: 0 for no effect and ±100 for the full control effect; nearly all actives have a fitted effect of over 60% in size
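Cells are dispensed, compounds pinned in, plates held at 37 °C for 72 h, then CellTiter-Glo is added and luminescence read after 10 minutes. Cell line: parental KB-3-1 in phenol-red-free DMEM, 10% FBS.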
KB-V1 MDR tox = qHTS assay for MDR1-selective chemotherapeutics: Primary screen using the drug-selected MDR subline cells KB-V1; KB-V1 MDR cells viability, CellTiter-Glo, 72 h; Potency, µM (series often up to 46.1 µM), most hits filed as cytotoxic; actives 3.4% (n = 400,000); note: % is set by controls: 0 for no effect and ±100 for the full control effect; nearly all actives have a fitted effect of over 60% in size
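Compound-treated KB-V1 multidrug-resistant cells, 72 h, 37 degrees C; viability by CellTiter-Glo. Fitted qHTS curves give the values.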
MCF10A rereplic = A quantitative high throughput screen for small molecules that induce DNA re-replication in MCF 10a normal breast cells; MCF 10A DNA re-replication, Hoechst nuclear intensity, 48 h; Potency, µM (highest dose often 46.1 µM), without a hit: at the top dose activity, positive = re-replication, hits mostly activators; actives 2.9% (n = 350,000); AID 624296, 2012; note: % of control where 0% means no effect; nearly all actives have a fitted effect of over 50% in size
PINK1 expr mod = A Quantitative High throughput Screen to Identify Chemical Modulators of PINK1 Expression; PINK1 immunofluorescence, high-content cytometry, 24 h; Potency, µM (doses to about 76.6 µM), for the others: at the top dose activation (PINK1 increase), usual class: activators; actives 0.2% (n = 410,000); AID 624263, 2012; active = well fitted activation curve with a large enough effect; inconclusive = small, poorly fitted or top-dose-only effect; cell line not stated here; note: % of control where 0% means no effect; nearly all actives have a fitted effect of over 65% in size
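Compound titrations (5 concentrations, 24 h) on a stable cell line; DMSO and CCCP controls. Endpoint: fixed-cell PINK1 immunofluorescence with mitochondrial, cell and nuclear markers, scanned by microplate cytometer.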
* = called active by the depositor; i = inactive; ? = inconclusive; . = no result shown; [ ] = remark or other dose. In the library only some 5.8% were active in any assay of this set; here they are far more common. Unless noted, calls come from the whole dose curve; as a rule, active = well fitted curve in the direction sought with a large enough effect; inconclusive = small, poorly fitted or top-dose-only effect, or another doubt; inactive = no such curve, though single readings can be large; an effect the other way counts as inactive or inconclusive. Potency is the fitted concentration of half-maximal effect.

SMILES	SW480 rerep	12-LOX inh	KB-3-1 tox	KB-V1 MDR tox	MCF10A rereplic	PINK1 expr mod
CNc1oc(-c2cc(S(=O)(=O)N(C)c3ccccc3)c(C)o2)nc1C#N	.	12%	.	.	.	.
CC1CC1c1ccc(/C=C(\C#N)C(=O)Nc2cc(Cl)ccc2Cl)o1 (stereo unspecified)	0%	-16%	i	i	19%	?
CCc1c(C)nc(SCC(=O)Nc2oncc2-c2ccccc2)[nH]c1=O	.	-8%	.	.	.	.
CCCCn1c(SCc2ccc(C(=O)OC)o2)nc2cc(S(N)(=O)=O)ccc21	0%	-29%	18µM*	?	-3%	-3%[38.3 µM]
c1ccc(C2=NNC(=NCc3ccc4c(c3)OCO4)SC2)cc1	8%	?	i	23µM*	16%	5%
COc1ccc(NC(=O)CSc2nnc(-c3ccco3)n2N)cc1Cl	-23%	15%	i	i	-1%	1%
CC(C)CNC(=O)C(NC(=O)c1ccccc1)C1CCN(C(=O)c2ccccc2)CC1 (stereo unspecified)	.	34%	.	.	.	.
COc1ccc(Nc2nnc(-c3ccc(N4CCOCC4)c([N+](=O)[O-])c3)c3ccccc23)cc1	-7%	20%	i	16µM*	8%	2%
S=C(NCCc1ccccc1)NC1CCCc2ccccc21 (stereo unspecified)	.	14µM*	.	.	.	.
Cn1c(Cc2cccs2)nnc1SCc1nc2ccccc2[nH]1	0%	15%	i	i	3%	-2%
COC(=O)Cc1csc(NC(=O)Cc2c(C)c3ccc(O)cc3oc2=O)n1	.	-4%	.	.	.	.
COC(=O)c1ccc(Cl)c(-c2ccc(/C=N/NC(=O)Nc3ccccc3)o2)c1	0%	9%	i	i	11%	6%
COC(=O)C1=CN(Cc2ccc(C)cc2)C=C(C(=O)OC)C1c1ccc(F)c(F)c1	4.6µM*	.	i	?	23µM*	0%
COc1cccc(N2CCN(C(=O)c3cn(Cc4ccccc4)nc3-c3cccnc3)CC2)c1	4.1µM*	0%	1.8µM*	?	5.2µM*	5%
Cc1nc2c3cc(F)ccc3n(Cc3ccccc3)c2s1	?	-19%	16µM*	?	19%	6%
Cc1ccc(C(C)(C)C)cc1S(=O)(=O)N1CC(=O)Nc2ccccc21	26%	?	i	?	16%	2%
Cc1cc(NCCCCO)n2c(nc3ccccc32)c1C#N	?	0%	i	?	4%	6%[38.3 µM]
Cc1cccc(C)c1-n1nnnc1-c1nc2cc3ccccc3cc2[nH]c1=O	.	?	1µM*	6.5µM*	.	0%
FC(F)(F)c1cc(Cl)c2nc(-c3ccco3)c(Cc3ccccc3C(F)(F)F)n2c1	.	10µM*	i	i	.	14%
CCOC(=O)c1c(C)c(C(=O)Nc2ccc(C)c(F)c2)c(C)n1C	.	2%	.	.	.	.
N#Cc1c(N2CCOCC2)nc(-c2ccco2)c2c1CCCC2	?	?	i	i	?	0%
Cc1cccc(NC(=O)c2cc(=O)c3ccccc3o2)n1	2.9µM*	2%	i	i	91%[0.0737 µM]	-2%
COc1ccc2sc(-c3ccc(N(C)C)cc3)c(C#CC(C)(C)O)c2c1	2.1µM*	4%	i	i	12%	10%
